Our source for the activity change, less the hit threshold values is PubChem BioAssay AID1942 (Johns Hopkins Ion Channel Center, 2009).

About 580 (24%) of roughly 2,400 compounds were called active.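 The calls were made as follows: active = activity change at or above the mean plus 3 SD of buffer wells without dofetilide, per plate; inactive = the rest.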 Only a sample is shown.

Potassium voltage-gated channel subfamily KQT member 2 (Rattus norvegicus), sequence (O88943 whole entry, looked up): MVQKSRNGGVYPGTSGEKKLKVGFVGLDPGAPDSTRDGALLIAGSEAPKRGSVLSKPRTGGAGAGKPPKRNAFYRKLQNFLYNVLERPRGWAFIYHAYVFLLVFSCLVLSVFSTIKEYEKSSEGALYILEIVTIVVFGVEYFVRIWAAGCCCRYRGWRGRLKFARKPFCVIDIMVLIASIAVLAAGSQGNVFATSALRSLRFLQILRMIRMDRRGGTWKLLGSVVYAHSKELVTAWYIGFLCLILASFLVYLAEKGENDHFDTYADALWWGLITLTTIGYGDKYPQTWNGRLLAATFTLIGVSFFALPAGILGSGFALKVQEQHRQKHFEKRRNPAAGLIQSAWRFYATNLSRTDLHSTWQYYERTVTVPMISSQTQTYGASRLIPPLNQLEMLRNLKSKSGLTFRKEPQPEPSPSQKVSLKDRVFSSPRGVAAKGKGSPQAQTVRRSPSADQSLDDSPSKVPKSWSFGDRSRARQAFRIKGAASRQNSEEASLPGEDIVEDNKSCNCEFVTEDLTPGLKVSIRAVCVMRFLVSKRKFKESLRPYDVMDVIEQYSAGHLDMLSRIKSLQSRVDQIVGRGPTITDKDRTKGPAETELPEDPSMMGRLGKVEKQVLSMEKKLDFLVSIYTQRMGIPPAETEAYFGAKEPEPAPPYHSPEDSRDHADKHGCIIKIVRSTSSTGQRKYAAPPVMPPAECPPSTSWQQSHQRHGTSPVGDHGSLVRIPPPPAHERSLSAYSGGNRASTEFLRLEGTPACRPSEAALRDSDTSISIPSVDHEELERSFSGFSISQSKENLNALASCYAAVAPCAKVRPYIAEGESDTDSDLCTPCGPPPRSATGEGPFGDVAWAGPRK

The experiment addresses Potassium voltage-gated channel subfamily KQT member 2 (Rattus norvegicus) (UniProt O88943). Kind of experiment: KCNQ2 potentiation in CHO cells – cell-based, FluxOR thallium flux, counter-screen for hERG block protector project, confirmation (AID 1942).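 Also: normalized value minus buffer-control mean plus three SD of buffer wells.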 Particulars: FluxOR thallium flux fluorescence, at 10 µM, stronger effect = higher value.
Turning to `O=C(c1cccs1)N1CCN=C1SCc1ccccc1`, the activity change, less the hit threshold is -22.6% (inactive).
To `CCC(=O)NC(=S)NNC(=O)c1ccccc1[N+](=O)[O-]` belongs -19.6% (inactive); to `CCc1ccc(C(C)NC(=O)C2CCCC2)cc1` (stereo not given), 14.8% (active); to `COCCn1c(SCC(=O)Nc2cc(C)cc(C)c2)nc2ccccc2c1=O`, -17.4% (inactive).
As for `Cc1cc(NC(=O)CSc2nnc(Nc3ccccc3)s2)no1`, the activity change, less the hit threshold was -25.4% (inactive).
Regarding `CC(C)CC(=O)Nc1ccc2c3c(cccc13)CC2`, the activity change, less the hit threshold was 44.7% (active).
In the case of `COc1ccc(N(CC(=O)N2CCN(Cc3ccccc3)CC2)S(C)(=O)=O)cc1`, the activity change, less the hit threshold is -25.7% (inactive).
To `COC(=O)C1=C(C)N(CC2CCCO2)C(=O)/C1=C\c1ccc(O)cc1` (stereo not given) belongs -0.1% (inactive).
For the compound `O=C(N/N=C/c1ccsc1)C1CC1`, the activity change, less the hit threshold is -15.9% (inactive).
Then `COc1ccccc1C(=O)Nc1ccnn1C1CCN(C(=O)c2ccoc2C)CC1`, with -12.1% (inactive); and `O=C(NC(=S)Nc1nc(-c2ccc([N+](=O)[O-])cc2)cs1)c1ccco1`, with 20.1% (active).
Then `O=C(NNc1nc2c(F)cccc2s1)c1cc(=O)c2ccccc2o1`, with -19.2% (inactive); and `CC(C)c1nc2sc3c(=S)nc[nH]c3c2c2c1CCC2`, with 14.2% (active).
To `Cc1[nH]c(=S)c(C#N)c(C)c1Cc1ccc(Cl)cc1Cl` belongs -7.1% (inactive).
Consider `Cc1ccc(S(=O)(=O)c2nnn3c2nc(N2CCOCC2)c2ccccc23)c(C)c1`, for which the activity change, less the hit threshold is -20.7% (inactive).
As for `CCCCCN(C(=O)CCC(=O)OC(C)C(=O)c1ccccc1)c1c(N)n(CCCC)c(=O)[nH]c1=O` (stereo not given), the activity change, less the hit threshold was -10.3% (inactive).
To `O=C(Nc1ccc(Cl)c(Cl)c1)Nc1nnc(CSc2ccccc2)s1` belongs -5.4% (inactive).
To `Nc1nc2n(n1)C(=O)CC(c1ccc(Cl)cc1)N2` (stereo not given) belongs -10.5% (inactive); to `Cc1ccc(OCC(=O)Nn2cnc3ccccc32)cc1`, -12.3% (inactive).
On to `Cc1cccc(OCC(=O)NCc2nc(-c3ccccc3)no2)c1`, for which the activity change, less the hit threshold is -17.2% (inactive).
Then `COc1cccc(C=Nc2cc(C)cc(C)c2)c1O`, with 10% (active); and `Nn1c(SCC(=O)Nc2ccccc2F)nnc1C1CCCCC1`, with -10.5% (inactive).
To `CC1CCCC(C(=O)OCc2ccccc2)N1` (stereo not given) belongs -16.7% (inactive); to `O=C(NC(=S)Nc1ccccc1N1CCCC1)c1ccccc1Br`, -29.8% (inactive); to `CCC(C)(C)C1CCc2c(sc(NC(=O)c3ccccc3C(=O)O)c2C#N)C1` (stereo not given), 38.4% (active).
Consider `O=C(CN1C(=O)S/C(=C\c2cccs2)C1=O)Nc1ccc(O)c(C(=O)O)c1`, for which the activity change, less the hit threshold was -14% (inactive).
To `O=C(OCc1ccc(F)cc1)c1cc(S(=O)(=O)N2CCCCC2)ccc1N1CCOCC1` belongs -12.7% (inactive); to `O=C(NC(=S)N1CCCc2ccccc21)c1ccc([N+](=O)[O-])cc1`, 15.1% (active).
To `O=C(NNC(=O)C12CC3CC(CC(O)(C3)C1)C2)c1ccccc1O` belongs -1.7% (inactive).
Then `C/C(=N\Nc1nc2ccccc2s1)c1ccc(Br)s1`, with -5.9% (inactive); and `S=c1nc(C2CCCCC2)n(-c2ccccc2)[nH]1`, with 41.2% (active); and `CCOC(=O)N1CCN(C(=O)c2ccc(C)c(S(=O)(=O)Nc3ccccc3)c2)CC1`, with 4% (active).
Turning to `CCC[C@H]1COCCS(=O)(=O)N1Cc1ccc(Br)cc1`, the activity change, less the hit threshold is -9.4% (inactive).
To `O=c1c2cc(Cl)ccc2nc(-c2ccc([N+](=O)[O-])cc2)n1O` belongs 31.4% (active); to `COc1ccc(N(C(=O)c2ccco2)S(=O)(=O)c2cccs2)cc1`, -19.4% (inactive).
To `COc1ccc(CN(Cc2cccnc2)C(=S)NCCc2ccccc2)cc1OC` belongs -13.1% (inactive).
To `COC(=O)c1c(NC(=S)Nc2ccc(F)cc2[N+](=O)[O-])sc2c1CCCCC2` belongs 1.5% (active).
For the compound `CC1=NN(c2nc(-c3ccccc3)cs2)C(=O)C1N=Nc1ccccc1` (stereo not given), the activity change, less the hit threshold was -28% (inactive).
Regarding `Cc1cccc(-n2c(=S)[nH]c3sc4c(c3c2=O)CCc2ccccc2-4)c1`, the activity change, less the hit threshold was -19.9% (inactive).
To `O=C(CN1CCN(c2ccccc2O)CC1)NC(=O)NCc1ccco1` belongs -18.7% (inactive); to `Cc1ccc(-c2nc3c(Cl)cc(Cl)cc3c(=O)n2O)cc1`, 142% (active).
Then `COc1ccc(Cc2c(O)nc(SCC(C)C)[nH]c2=O)cc1`, with -20.7% (inactive); and `CCCn1c(SC(C)C(=O)N2CCOCC2)nc2ccc(Br)cc2c1=O` (stereo not given), with -15.9% (inactive); and `COCCCn1c(=S)[nH]c2c(sc3ccccc32)c1=O`, with -11.4% (inactive).
Then `O=C(NC(=S)Nc1ccc(N2CCCCC2)cc1)c1cccs1`, with -9.5% (inactive); and `CCCCOC(=O)c1ccc(NC(=S)NC(=O)c2c(Br)c(C)nn2C)cc1`, with 10.4% (active); and `O=C(COc1ccccc1Cl)NC(=S)Nc1ccccc1N1CCCC1`, with -15.7% (inactive).
Take `Cc1cc(O)c(/C=N/OCc2ccc(Cl)cc2Cl)c(=O)o1`: the activity change, less the hit threshold was -19.1% (inactive).
To `C/C(CCC12CC3CC(CC(C3)C1)C2)=N\NC(N)=S` belongs -17.2% (inactive); to `CC(NC(=O)C1CCN(S(=O)(=O)c2cccc3cccnc23)CC1)c1ccccc1` (stereo not given), 0.9% (active).
To `Cc1ccccc1C(=O)NNC(=O)c1cccc([N+](=O)[O-])c1` belongs -19.8% (inactive); to `Cc1ccc(OCCC(=O)OC(C)C(=O)NC2CC2)cc1` (stereo not given), -9% (inactive).
For the compound `CNc1nc(N)nc(OC(C(F)(F)F)C(F)(F)F)n1`, the activity change, less the hit threshold was -11% (inactive).
Then `O=C(CN1C(=O)COc2ccccc21)NCCCN1CCOCC1`, with -8.4% (inactive); and `COc1ccccc1C(=O)Nc1ccc(C(=O)N2CCCC2)cc1`, with -7.2% (inactive).
Turning to `Cc1ccc(NC(=O)C(=O)NNC(=O)c2cccs2)cc1`, the activity change, less the hit threshold is 60.8% (active).
`Cc1csc2c(N3CCCCC3)ncnc12`: the activity change, less the hit threshold was 3.5% (active).
Consider `Cn1ncc2c(O/N=C(\N)c3ccc(C(F)(F)F)cc3)ncnc21`, for which the activity change, less the hit threshold is -7.2% (inactive).
To `CN(C)Cc1c(C(=O)N/N=C/c2ccccc2OCc2c(F)cccc2Cl)nnn1-c1nonc1N` belongs -28.3% (inactive); to `O=c1cc(O)c2ccccc2n1Cc1ccccc1Cl`, -12.7% (inactive); to `Cc1ccc(S(=O)(=O)N2CCOCC2)cc1NC(=O)CSc1nc2ccccc2c(=O)n1Cc1ccccc1`, -8.2% (inactive).
As for `O=C(Nc1cccnc1)c1ccc(COc2cc(Cl)ccc2Cl)o1`, the activity change, less the hit threshold is -20% (inactive).
Then `O=c1c2cc(Cl)ccc2[nH]c(=S)n1Cc1cccs1`, with -11.7% (inactive); and `Cc1[nH]c(-c2ccccn2)nc(=S)c1Cl`, with 92% (active); and `COc1cc(NC(=O)c2ccccc2OCc2ccccc2)cc(OC)c1OC`, with -26.8% (inactive).
